# Results as given in the OligoGym collection.
# Target: NAA35
# Assay: pooled miR-30 sensor sort-seq; sequence = guide strand
# Conditions: shRNA
# Note: reference of the scale not given here.
row,Sequence,sensor-assay potency score (higher = more potent)
1,TAGTTCACCATTTCTTCCCTTT,0.00785
2,TCTATTAACCTCATGGTCCGGG,0.321
3,TACTGCTAAACATTGTTGGTGT,0.709
4,TTATTTTTGCATATCGAGGGAA,0.0226
5,TATGTAATAGTACTCGTGCATA,-1.06
6,TATATAGGTAGCACTTGGGGGA,-0.0355
7,TTATATAGGTAGCACTTGGGGG,-1.1
8,TTAATTCTCGACAAGCTTCTTC,0.731
9,TAATTATTTTTGCATATCGAGG,-1.65
10,TTATTATATAGGTAGCACTTGG,-0.806
11,ATATATGTAATAGTACTCGTGC,0.454
12,TTATTCTATCTATTAATCTTGC,-0.493

# Target: NAALADL1
# Assay: as above
# Conditions: shRNA
row,Sequence,sensor-assay potency score (higher = more potent)
1,TTGTCGTAGATGCTCAGGTCGC,-1.1
2,TCTCACTGTAGTCACTGACTTT,-1.01
3,TAGACGCTCACATTCACCTGGC,0.571
4,TCTGTGTACACCAGCACCCCAG,-1.23
5,TACAGAGCAGGTCTCTTGCATC,-0.894
6,TTCCCATACAGCACGTAGCGAT,-0.768
7,TTCTGCAGTGTTGATATGCGTT,-0.417
8,TTGATGTCGGCAGGGTCTGTGT,-1.45
9,TTGAGGGGCAGGAAGAAGCTGT,-0.568
10,TTACAGAGCAGGTCTCTTGCAT,-0.148

# Target: NAGA
# Assay: as above
# Conditions: shRNA
row,Sequence,sensor-assay potency score (higher = more potent)
1,TTGGACAGGGCATAGAACCTGG,-0.532
2,TTTTCCTTGTGAATCCTGCGTC,0.331
3,TCATATATCACAGACCCGGTGA,-0.0849
4,TTCGATGAGAGATTTTTCCTTG,0.59
5,TTGATGATCACTGTGAAGTTGG,0.614
6,TTGTCCAGCATCAGCACCTGGG,-0.84
7,TTGTCCAGTGTGGTGCCTGGGT,-0.646
8,TTCGAAAACTTCCAAATCCTGA,-0.213
9,TTGAGCATGTCTACCTTCCACT,-1.03
10,TGAAGTTGGTTTCATCTCGGAG,-0.453
11,TTGCTCAGCAACGTCTGTGGGG,-0.463
12,TTGATTTTGATCATGAGTGGAT,0.182

# Target: NAGPA
# Assay: as above
# Conditions: shRNA
row,Sequence,sensor-assay potency score (higher = more potent)
1,AAGCCGAATAGTGCAAGCCGGA,-1.15
2,TTTCAGCAGGAACTCCGCCATT,-1.66
3,TTCATGCGGAAGAAGCCGCCGT,-0.589
4,TCGTTGATGTAGATGCTTCCAT,-0.346
